From PubChem BioAssay
AmpC detergent – qHTS Inhibitors of AmpC Beta-Lactamase (assay with detergent) | AmpC hydrolysis of nitrocefin, absorbance 480 nm, 0.01% Triton | Potency, µM (series often up to 114 µM), actives largely listed as inhibitors | 0.041% of 370,000 active | AID 485294, 2010; further: nearly all actives have a fitted effect of over 25% in size
Target sequence (P00811 whole entry, looked up): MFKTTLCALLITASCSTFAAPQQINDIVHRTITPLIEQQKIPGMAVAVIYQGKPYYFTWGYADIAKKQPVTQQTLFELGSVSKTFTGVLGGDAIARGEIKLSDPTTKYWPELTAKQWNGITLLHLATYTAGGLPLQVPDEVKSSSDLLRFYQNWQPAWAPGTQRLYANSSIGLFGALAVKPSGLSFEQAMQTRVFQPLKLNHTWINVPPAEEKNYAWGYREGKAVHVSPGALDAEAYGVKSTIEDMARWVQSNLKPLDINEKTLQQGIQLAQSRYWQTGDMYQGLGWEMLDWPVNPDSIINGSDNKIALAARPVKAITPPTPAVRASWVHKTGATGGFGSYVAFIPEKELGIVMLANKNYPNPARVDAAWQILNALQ
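20 mM phosphate pH 7.0 + 0.01% (detergent screen) or 0.0001% Triton X-100; 5.3 nM AmpC reagent; cpd preinc 15 min RT; nitrocefin (800 uM stock) to start; A480 q20 s × 4 min; Activity was normalised to no-enzyme and no-compound control wells.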
AmpC inh no detg – qHTS Inhibitors of AmpC Beta-Lactamase (assay without detergent). Potency, µM (highest dose often 57.1 µM), hits mostly inhibitors. AmpC nitrocefin hydrolysis, absorbance 480 nm, 0.0001% Triton. AID 485341, 2010. 0.52% of 330,000 active. P00811; further: nearly all actives have a fitted effect of over 20% in size
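AmpC (5.3 nM in the dispensed reagent) in 20 mM phosphate pH 7.0 with 0.01% (detergent screen) or 0.0001% Triton X-100 was preincubated with compounds for 15 min at room temperature. Nitrocefin was then added from an 800 uM solution, and hydrolysis was followed at 480 nm.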
Pf growth 96h – Primary qHTS for delayed death inhibitors of the malarial parasite plastid, 96 hour incubation; Potency, µM (titrated, usually from 28.7 µM), most hits filed as inhibitors; P. falciparum luciferase reporter growth, 96 h; 6.9% of 320,000 active
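Readout is luminescence from an integrated firefly luciferase in P. falciparum. Red cells, 2% hematocrit and 0.05% parasitemia final, were cultured with compound through two parasite generations (96 hours) at 37 C, 5% CO2.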
Sm TGR inh – qHTS Assay for the Inhibitors of Schistosoma Mansoni Peroxiredoxins | Schistosoma mansoni thioredoxin glutathione reductase (TGR), Q962Y6 | purified TGR, DTNB reduction, TNB absorbance 405 nm | Potency, µM (highest dose often 114 µM), usual class: inhibitors | 3% of 360,000 active | AID 485364, 2010; further: nearly all actives have a fitted effect of over 60% in size
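Kinetic colorimetric format: TGR-catalysed, NADPH-driven DTNB reduction monitored via TNB absorbance. Enzyme dispensed at 20 nM; compound exposure 15 min at room temperature before reaction start.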
SARS PLP yeast – qHTS of Yeast-based Assay for SARS-CoV PLP | S. cerevisiae expressing SARS-CoV PLpro, growth rescue | Potency, µM (highest dose often 32.9 µM), actives largely listed as activators | 0.19% of 330,000 active; calls by dose curve; further: nearly all actives have a fitted effect of over 55% in size
Pf growth 48h – Primary qHTS for delayed death inhibitors of the malarial parasite plastid, 48 hour incubation | AID 504832, 2011 | Potency, µM (titrated, usually from 28.7 µM), hits mostly inhibitors | 5.9% of 310,000 active | P. falciparum luciferase growth in erythrocytes, 48 h
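Here the parasites carry a stable luciferase gene and grow inside erythrocytes in Albumax-based RPMI medium with compound for one erythrocytic cycle. Activity is scored as loss of luminescent signal.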
A number is an active result; n = inactive; u = inconclusive; x = not tested or not shown; ! = not confirmed by another sample. Most compounds without a hit are left out; they make up all but 12% or so of the library. Unless noted, the call rests on the fitted dose curve; in most records, active means well fitted curve in the direction sought with a large enough effect; inconclusive means small, poorly fitted or top-dose-only effect, or another doubt; inactive means no such curve, though single readings can be large; an effect the other way counts as inactive or inconclusive.

SMILES	AmpC detergent	AmpC inh no detg	Pf growth 96h	Sm TGR inh	SARS PLP yeast	Pf growth 48h
CCc1nc(N=C(N)N)nc2ccccc12	n	n	n	n	n	3.3µM
CC(=O)Nc1nc(C)cs1	u	n	n	n	n	u
COc1cc2[nH]c(=O)n(CCCCCC(=O)N3CCN(c4ccccc4)CC3)c(=O)c2cc1OC	n	n	n	n	n	7.38µM
O=C(O)C(Cc1cc(I)c(O)c(I)c1)c1ccccc1 (stereo unspecified)	x	x	u	x	x	n
CC(C)C[C@H](NC(=O)OC(C)(C)C)c1nnc(SCc2ccccc2)o1	n	n	x	n	n	8.28µM
COc1ccc(C(=O)OCc2cc(C)ccc2C)cc1S(=O)(=O)N1CCCC1	n	n	10.4µM	n	n	7.38µM
COc1ccc(OC(=O)COc2ccc(Cl)cc2)cc1	n	n	u	n	n	n
Cc1[nH]c(=O)[nH]c(=O)c1CSc1nnc([C@@H](NC(=O)OC(C)(C)C)C(C)C)o1	n	n	n	n	n	n
COc1ccccc1CNC(=O)CN1C(=O)NC2(CCOc3ccccc32)C1=O (stereo unspecified)	x	n	x	x	n	x
Nc1ncnc2c1ncn2[C@@H]1O[C@H](CNCC(O)CO)[C@@H](O)[C@H]1O (stereo partly specified)	x	n	x	x	n	x
Cc1ccc(CN2CCN(C3CCN(C(=O)Nc4ccccc4C(F)(F)F)CC3)C(=O)C2=O)cc1	n	x	x	n	x	x
CCOc1ccc(CNC(=O)CCCn2c(=O)c3cccn3c3ccc(F)cc32)cc1	n	x	x	n	x	x
O=C(/C=C/c1ccccc1)Nc1cccnc1Cl	u	n	n	n	n	n
C/C(=N\NC(=O)c1nn(C)c(C)c1Br)c1ccc(NC(=O)C2CCCC2)cc1	n	n	13.1µM	n	n	n
CCCCN(C(=O)c1ccco1)c1nnc(-c2cc(OC)c(OC)c(OC)c2)s1	n	n	x	n	n	1.9µM
COc1cccc(CNC(=O)C23CN(Cc4ccccc4)CC2C(c2ccc([N+](=O)[O-])cc2)=NO3)c1 (stereo unspecified)	u	n	14.7µM	n	n	u
CCOC(=O)C1(Cc2cccc(OC)c2)CCN(Cc2cc(OC)ccc2OC)CC1	n	n	10.4µM	n	n	u
O=C1Cc2cc(S(=O)(=O)Nc3cccc([N+](=O)[O-])c3)cc3c2N1CCC3	n	n	6.6µM	n	n	n
CN(Cc1ncc[nH]1)C(=O)CC1C(=O)NCCN1Cc1c(F)cccc1Cl (stereo unspecified)	n	n	n	n	n	n
CC[N+](C)(CC)CCOC(=O)C(O)(c1ccccc1)c1ccccc1	x	x	n	x	x	n
COC(=O)N1C(=O)[C@](c2ccc(Cl)cc2)(C(C)C)N1C(=O)OC	n	n	n	10µM	n	n
c1ccc(-c2ncnc3nc4n(c23)CCC4)cc1	n	x	n	n	x	n
COc1ccc(Nc2ncnc3c2cnn3-c2ccc(C)cc2)cc1Cl	n	x	x	n	x	x
O=C(O)c1cccc2c1NC(C(=O)O)C1CC(Sc3ccccc3[N+](=O)[O-])C(Cl)C21 (stereo unspecified)	40µM	n	u	u	n	n
Cc1ccccc1N1CC(=O)N(c2ccccc2C)CC1=O	n	n	n	n	n	x
SMILES	AmpC detergent	AmpC inh no detg	Pf growth 96h	Sm TGR inh	SARS PLP yeast	Pf growth 48h
Cc1cccc(C(=O)NCC(=O)OCc2cc(=O)n3nc(CC(C)C)sc3n2)c1	n	x	x	n	x	x
CCOc1ccc(CCNC(=O)CCc2nnc3ccc(N4CCOCC4)nn23)cc1OCC	u	n	13µM	n	n	n
CC(C)(C)N(C(=O)Cn1nnc(-c2ccc(F)cc2)n1)C(C(=O)NC1CCCC1)c1ccncc1 (stereo unspecified)	n	n	8.28µM	n	n	u
CCN(C(=O)CN1CCN(c2ccc(O)cc2)CC1)c1c(N)n(Cc2ccccc2)c(=O)[nH]c1=O	u	n	4.7µM	u	n	u
CC(=O)NCc1ccc(C(=O)CCl)s1	n	n	u	14µM	n	4.1µM
Cc1nccn1Cc1ccccc1	n	n	n	n	n	n
Cc1nnc(N=c2ssnc2Cl)o1	n	n	n	28µM	n	n
CCCn1c(N)c(N(CCOC)C(=O)c2cccc(C(F)(F)F)c2)c(=O)[nH]c1=O	n	n	n	n	n	n
CCOC(=O)c1c[nH]c2c(C)cc(C)cc2c1=O	n	n	n	n	n	5.2µM
CSc1ccc(C(=O)C2CCCN(Cc3cccc4nccnc34)C2)cc1 (stereo unspecified)	n	n	u	n	n	10µM
COc1ccc(OC)c(-n2nnnc2SCC(=O)Nc2ccc3c(c2)OCCO3)c1	u	n	10µM	n	n	n
CCc1ccccc1N(CC(=O)NC(C)(C)C)C(=O)CCC(=O)Nc1ccccn1	n	n	u	n	n	n
CCOCCCNC(=O)c1ccc2c(c1)ncn2-c1ccccc1OC	u	n	n	n	n	u
CCn1c(OC)nc2c1c(=O)n(C)c(=O)n2C	n	n	n	n	n	n
O=C(c1n[nH]c2ccccc12)N1CCN(S(=O)(=O)c2ccccc2)CC1	n	n	7.38µM	n	n	5.22µM
COc1ccc(C(=O)N2CCN(c3nc4c(C)c(Cl)ccc4s3)CC2)c(OC)c1	n	x	x	n	x	x
COc1ccc(-c2nc(SCC(=O)NC(C)CCc3ccccc3)n[nH]2)cc1 (stereo unspecified)	n	x	x	n	x	x
COc1ccc(OC)c(-n2nnnc2SCC(=O)Nc2ccc(C(=O)N3CCCCC3)cc2)c1	n	n	12µM	n	n	u
CCC[N+]12CCC(CC1)C(=C(c1ccccc1)c1ccccc1)C2	u	n	u	n	n	1.31µM
CCCNC(=O)C1CC2Cn3c(nc4ccccc43)C2N1C (stereo unspecified)	n	n	n	40µM	n	n
O=C(CC1C(=O)NCCN1Cc1ccc(Cl)c(F)c1)NC1CCC1 (stereo unspecified)	n	n	n	40µM	n	u
